15-hLO-2 inh: qHTS Assay for Inhibitors of 15-hLO-2 (15-human lipoxygenase 2); 110,000 compounds, 0.56% hits; Polyunsaturated fatty acid lipoxygenase ALOX15B (Homo sapiens), O15296; purified 15hLO-2, xylenol orange hydroperoxide absorbance; Potency, µM (titrated, usually from 57.1 µM), for inactives: at the top dose activity change, negative = inhibition, usual class: inhibitors; note: potency is the fitted concentration of half-maximal effect; nearly all actives have a fitted effect of over 60% in size
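Read-out: hydroperoxide product oxidises ferrous iron, measured as xylenol orange complex via the 573-to-405 nm absorbance ratio after 30 min. Reaction: 50 nM enzyme, 15 min compound preincubation, 45 uM arachidonic acid, 90 min RT, Hepes pH 7.5 with Triton X-100.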
IMPase Li cell: qHTS Assay for Identifying the Cell-Membrane Permeable IMPase Inhibitors: Potentiation with Lithium; CHO-M1 cells, IP1 TR-FRET (IP-One), carbachol + lithium; 210,000 compounds, 0.35% hits; Potency, µM (titrated, usually from 59.4 µM), inactives show top-dose activity, negative = IMPase inhibition, most hits filed as inhibitors;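 note: IP1 builds up when IMPase is blocked and the TR-FRET signal falls; potency is the fitted concentration of half-maximal effect; plate controls were basal vehicle for no effect and high inhibitor control for full effect; nearly all actives have a fitted effect of over 50% in size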
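Concentration–response in CHO-M1 cells, lithium-potentiated; 30 min at 37C. IP1 detected by competitive TR-FRET after 10 min lysis at RT. Hill-fitted AC50.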
PNC inhibitor: High Content Assay for Compounds that inhibit the Assembly of the Perinucleolar Compartment; AID 2417, 2010; PC3M PTB-GFP, PNC prevalence imaging, 16 h; hits give low values; activity change (PNC), negative = inhibition, % at 10 µM; 140,000 compounds, 3.1% hits;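 active = readout at or below -70, meaning at least 70% loss of cells showing the perinucleolar compartment, a nuclear body marking cancer cells; inconclusive = readout between -30 and a set limit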;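 note: plate controls were DMSO wells for no effect and camptothecin positive control wells for full effect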
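PC3M cells stably expressing PTB-GFP, 750–1000 cells/well, treated 16 h at 37 °C with compound (23 nl of library stock), in duplicate. After paraformaldehyde fixation and Hoechst stain, imaged at 20x; PNC prevalence scored by image analysis.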
HPGD block: qHTS Assay for Inhibitors of HPGD (15-Hydroxyprostaglandin Dehydrogenase) | Potency, µM, for the others: at the top dose activity change, negative = inhibition, hits mostly inhibitors | 15-hydroxyprostaglandin dehydrogenase [NAD(+)] (Homo sapiens), P15428 | 150,000 compounds, 4.3% hits | purified HPGD, NADH fluorescence kinetic, PGE2 substrate; active = well fitted inhibition curve with a large enough effect, not every such curve was filed as active; inconclusive = small, poorly fitted or top-dose-only effect, or another doubt; inactive = no such curve, though single readings can be large or run the other way; note: potency is the fitted concentration of half-maximal effect
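20 nM HPGD preincubated 15 min at room temperature with compound in 50 mM Tris-HCl pH 8, 0.01% Tween 20. Started with 1 mM NAD+ and 30 uM prostaglandin E2; NADH fluorescence (360/450 nm) read 5 times over 30-s intervals, last minus first.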
ALOX12 inhib: qHTS Assay for Inhibitors of 12-hLO (12-human lipoxygenase) | Polyunsaturated fatty acid lipoxygenase ALOX12 (Homo sapiens), P18054 | purified 12-hLO, xylenol orange hydroperoxide absorbance | Potency, µM (highest dose often 57.1 µM), inactives show at the top dose activity change, negative = inhibition, hits mostly inhibitors | 150,000 compounds, 0.12% hits | AID 1452, 2008; note: potency is the fitted concentration of half-maximal effect; nearly all actives have a fitted effect of over 55% in size
Target sequence (P18054 whole entry, looked up): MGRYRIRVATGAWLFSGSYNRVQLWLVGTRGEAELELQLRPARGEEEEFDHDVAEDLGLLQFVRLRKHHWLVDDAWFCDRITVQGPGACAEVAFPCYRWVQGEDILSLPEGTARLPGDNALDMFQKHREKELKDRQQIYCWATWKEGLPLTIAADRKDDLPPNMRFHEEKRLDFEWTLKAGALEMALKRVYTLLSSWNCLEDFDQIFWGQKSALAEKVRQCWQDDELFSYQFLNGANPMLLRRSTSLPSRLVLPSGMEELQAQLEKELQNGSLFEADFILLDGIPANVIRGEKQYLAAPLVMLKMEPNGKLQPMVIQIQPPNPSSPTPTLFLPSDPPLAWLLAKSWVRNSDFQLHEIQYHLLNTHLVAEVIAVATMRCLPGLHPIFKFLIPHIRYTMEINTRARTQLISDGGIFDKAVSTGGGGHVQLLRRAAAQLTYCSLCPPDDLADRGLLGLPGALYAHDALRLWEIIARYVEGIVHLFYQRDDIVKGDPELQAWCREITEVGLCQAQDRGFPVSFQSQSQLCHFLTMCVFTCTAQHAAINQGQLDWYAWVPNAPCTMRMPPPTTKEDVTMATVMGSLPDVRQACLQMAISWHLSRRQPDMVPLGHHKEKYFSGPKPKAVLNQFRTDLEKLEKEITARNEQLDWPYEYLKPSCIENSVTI
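Hydroperoxide formation by human 12-lipoxygenase from 40 uM arachidonic acid was followed colorimetrically via ferric-xylenol orange complex, using the 573/405 nm absorbance ratio. Enzyme concentration was 150 nM, with 30 min reaction at room temperature.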
IMPase cell inh: qHTS Assay for Identifying the Cell-Membrane Permeable IMPase Inhibitors | Inositol monophosphatase 1 (Rattus norvegicus), P97697 | 120,000 tested, under 10 active | inhibition (IP1 accumulation), % at 46.1 µM | CHO-M1 cells, IP1 accumulation, HTRF TR-FRET ratio; active = well fitted curve in the direction sought with a large enough effect in the signal ratio, not every such curve was filed as active; inconclusive = small, poorly fitted or top-dose-only effect, or a change in a side signal; inactive = no such curve, though single readings can be large or run the other way; the % refers to the signal ratio;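 note: cells stimulated with carbachol in lithium chloride buffer; plate controls were DMSO basal wells for no effect and reference inhibitor wells for full effect; higher means more IMPase inhibition seen as more IP1 and lower FRET ratio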
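Cellular IMPase inhibition is scored as a rise in cytosolic IP1, detected by competitive TR-FRET between d2-labelled IP1 and a europium anti-IP1 antibody. M1-expressing CHO cells were stimulated with carbachol for 30 min at 37C, with lithium (50 mM LiCl) present in the buffer.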
An asterisk follows results filed as active; ? = inconclusive; . = not tested or not shown; ! = not confirmed by another sample; [ ] = another dose, or the depositor's remark. A selection: hits, their analogues and other compounds. The true share with any hit is near 5.3%. Unless noted, calls come from the whole dose curve; as a rule, active = well fitted curve in the direction sought with a large enough effect; inconclusive = small, poorly fitted or top-dose-only effect, or another doubt; inactive = no such curve, though single readings can be large; an effect the other way counts as inactive or inconclusive. Unless noted, % is set by controls: 0 for no effect and ±100 for the full control effect.

SMILES	15-hLO-2 inh	IMPase Li cell	PNC inhibitor	HPGD block	ALOX12 inhib	IMPase cell inh
Cc1ccc(C)c(OCCn2c(=O)c3c(ncn3C3CCCC3)n(Cc3ccccc3)c2=O)c1	.	16%	-119*	-10%	-5%	.
CCOC(=O)c1[nH]nc2c1C(=O)N(Cc1ccccc1)C2=O	-10%	6%[38.3 µM]	-26	8.9µM*	-1%	8
COc1ccc2nc(NC(=O)c3cccc(OCc4c(C)noc4C)c3)sc2c1	-15%	?	-91*	?	?	9
Cc1[nH]nc(SCC(=O)N2CCCCCC2)c1[N+](=O)[O-]	.	10%	.	.	.	.
Cc1c(/C=N\NC(=O)C2COc3ccccc3O2)c2ccccc2n1C (stereo not drawn)	.	0%	-111*	-24%	2%	6
C=CCNC(=O)c1onc(CSc2ccccc2)c1C(=O)O	2%	-15%[38.3 µM]	44	-16%	0%	-1
Fc1ccc(CNC(=S)NC2CCCCCC2)cc1	.	2%	.	.	.	.
CC(=O)N1CCC2(CC1)CCN(c1ccc(-c3ccccc3)cc1)CC2	0%	9%	.	?	?	.
O/N=C1\CCCc2ccc(Cl)cc21	.	-7%	-25	-16%	2%	.
Cn1c(SCC(=O)Nc2ccc3cn[nH]c3c2)nnc1-c1cccs1	1%	1%[38.3 µM]	0	-1%	0%	-4
COc1ccc(/C=N/n2c(SC)nnc2-c2ccccc2)c(OC)c1OC	-10%	8%[38.3 µM]	-125*	?	-5%	-1
CC(C)C1NC(C(=O)O)Cc2c1[nH]c1ccccc21 (stereo not drawn)	.	0%	.	?	.	.
O=C1C2CC=CCC2C(=O)N1c1ccc(N2CCN(c3ccccn3)CC2)c([N+](=O)[O-])c1 (stereo not drawn)	.	9%	.	.	.	.
COc1ncc2nc(-c3ccc(F)cc3)c(=O)n(C)c2n1	-7%	-7%	.	.	.	.
O=C(c1ccc(NS(=O)(=O)c2cccs2)cc1)N1CCCCC1	.	-3%	?	11µM*	-1%	-9[0.0738 µM]
Cc1ccc(N2CCN(C(=S)c3ccc(N(C)C)cc3)CC2)cc1	?	5%	?	25µM*	-5%	12
Cc1ccc(C)n1-c1nc(=S)[nH][nH]1	5%	10%[38.3 µM]	-5	16µM*	?	2
CCOc1ccccc1N1CCN(S(=O)(=O)c2cc(C)ccc2OC)CC1	.	21%	.	.	.	.
CCN1C(=O)S/C(=C/c2ccc(Sc3nc4ccccc4[nH]3)o2)C1=O	.	11%	?	13µM*	0%	6
CCOC(=O)c1c(NC(=O)CN2CCN(C(=O)c3ccco3)CC2)sc2c1CCCC2	.	20%	-100*	-19%	-12%	4
COC(=O)c1cc(=O)c2c(C)nc(C(Cl)(Cl)Cl)nc2[nH]1	.	-3%	.	.	.	.
CC(=O)Nc1cccc(NC(=O)c2cc3ccccc3o2)c1	1%	-4%[38.3 µM]	-27	-4%	5%	5
CCN(CC)c1ccc(/C=N/Nc2ccccc2)c(O)c1	-22%	3%[38.3 µM]	-25	28µM*	?	5
C=CCNC(=O)c1cc(Cl)ccc1Cl	-1%	-23%[38.3 µM]	-9	20µM*	5%	-20
Nc1cccc2nc3ccccc3cc12	4%	31%[38.3 µM]	-113*	?	-3%	-4
SMILES	15-hLO-2 inh	IMPase Li cell	PNC inhibitor	HPGD block	ALOX12 inhib	IMPase cell inh
CN(C1CCCC1)C1CCN(C(=S)Nc2cc(F)cc(F)c2)CC1	.	12%	.	.	.	.
O=C(Nc1cccc(S(=O)(=O)N2CCCCC2)c1)c1ccc2c(=O)n3c(nc2c1)CCCCC3	.	.	52	.	2%	16
CCCC(CCC)C(=O)Nc1ccncc1	0%	10%[38.3 µM]	-6	5%	-7%	-8
CCN1CCN(CCC(=O)Nc2ccccc2OC)CC1	4%	15%[38.3 µM]	-8	-2%	-5%	4
COc1cccc(Cn2c(=O)c(-c3cccs3)nc3cnc(N4CCOCC4)nc32)c1	3%	-7%	.	.	.	.
O=C(CN(c1ccc(Cl)c(C(F)(F)F)c1)S(=O)(=O)c1ccccc1)N/N=C/c1cccc2c1OCCO2	-5%	4%[38.3 µM]	?	?	-20%	-3
CC1=C(C(=O)Nc2ccccc2C)C2(CCCCC2)C(C(N)=O)C(=S)N1 (stereo not drawn)	.	-7%	-85*	-17%	-1%	.
O=C(CCN1C(=O)/C(=C/C=C/c2ccccc2)SC1=S)Nc1cccnc1	.	-4%	-108*	-11%	-1%	.
COc1cccc(C(=O)c2c[nH]c(C(=O)NCc3cccnc3)c2)c1	.	3%	.	.	.	.
Cc1nc(SCCO)c2oc3ccccc3c2n1	-4%	.	-108*	.	7%	1
O=C(O)c1ccncc1.O=C(O)c1ccncc1.[Cl][Pt]([Cl])([Cl])[Cl]	13%[11.4 µM]	-5%	.	4µM*	-4%[11.4 µM]	.
CSc1ncccc1C(=O)NCc1ccc(C)cc1	17%	?	-12	14µM*	10%	-5
Cc1c(C(=O)Nc2ccccc2N2CCOCC2)sc2nc3n(c(=O)c12)CCC3	-6%	-2%[38.3 µM]	-127*	-27%	-2%	-7
CCN(C(=S)Nc1ccc(C(C)=O)cc1)C1CCCCC1	.	-7%	.	.	.	.
Cc1ccc(-c2cc(C(=O)NCc3cnn(C)c3)c3cc(Br)ccc3n2)cc1	.	?	-26	-15%	-3%	-3
